Source: PubChem
ANO1 activ – TMEM16A chloride channel activators or potentiators, primary screen, cell-based, HTS | actives 0.3% (n = 340,000) | HEK293 TMEM16A/YFP-H148Q/I152L, iodide quench fluorescence; hits give low values | B-score at 10 µM;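 active = fluorescence-ratio B-score plate-corrected deviation score at least 3 library SD below zero, with starting fluorescence score within 5 deviations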;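 note: channel opened by trigger with iodide after compound preincubation; score built on the fluorescence ratio of max minus min over baseline; more negative score means more quench and so TMEM16A activation or potentiation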
PKA-R1A act – activators of PKA-R1A holoenzyme, primary screen, biochemical, fluorescence polarization, Cy5-IP20, bovine R1A, mouse PKAc; actives 0.083% (n = 340,000); activation, % at 11.4 µM; PKA-R1A dissociation; scaled: DMSO 0%, 113 µM cGMP 100%; AID 504707, 2011; cAMP-dependent protein kinase type I-alpha regulatory subunit (Bos taurus) + …;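 active = percent activation above the mean of all tested compounds plus 3 SD, cut at about 19% in these data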;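 note: higher means more PKAc released from R1A so a rise in polarization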
PKA-R2B act – activators of PKA-R2B holoenzyme, primary screen, biochemical, fluorescence polarization, Cy5-IP20, human; actives 0.079% (n = 340,000); cAMP-dependent protein kinase catalytic subunit beta (Homo sapiens) + cAMP-dependent …; PKA-R2B holoenzyme dissociation; R2B truncated from residue 108, S112A mutant; 0% DMSO only, 100% 113 µM cGMP; activation, % at 11.4 µM; AID 504700, 2011;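 active = activation above a cutoff set at the mean over all compounds plus 3 SD, cut at about 18% in these data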;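 note: higher means more holoenzyme dissociation and a rise in polarization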
CHT block – inhibitors of human choline transporter CHT. AID 488975, 2010. B-score at 10 µM. CHT-expressing cells, membrane potential dye, choline response; hits give low values. actives 0.86% (n = 310,000);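 active = B-score over 3 SD under the library average, and starting fluorescence ratio not unusually high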;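 note: choline stimulus applied at its EC90 after an EC20 pre-addition; B-score computed on integrated fluorescence ratio after choline addition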
CHT allo act – CHT positive allosteric modulators, primary screen, cell-based, membrane potential dye, choline EC20. CHT-expressing cells; hits give high values; LV-AA mutant CHT in HEK293 cells. B-score at 10 µM. actives 0.49% (n = 310,000);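 active = initial fluorescence not abnormally high and integrated response B-score, plate-corrected, over 3 SD above library mean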
ANO1 block – TMEM16A chloride channel inhibitors, primary screen, cell-based, HTS | Anoctamin-1 (Mus musculus), Q8BHY3 | HEK293 TMEM16A/YFP iodide influx fluorescence, ionomycin | normalized B-score (activity score, 25-100; higher = stronger inhibition) at 10 µM | actives 1.2% (n = 310,000);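 active = ratio plate-corrected score three or more library SD toward inhibition, starting fluorescence score within five deviations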;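 note: score derived from kinetic fluorescence span divided by baseline fluorescence per well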
TMEM16A reconf – TMEM16A chloride channel inhibitors, confirmation, cell-based, re-confirmation. actives 39% (n = 2,300). inhibition, % at 10 µM. AID 652189, 2013. shares compounds with ANO1 block. HEK293 TMEM16A/YFP-H148Q, iodide quench fluorescence; ionomycin added to raise cell calcium;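 active = mean duplicate percent inhibition, scaled so buffer wells are 0 and the reference blocker 100, over three buffer SD above buffer mean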
TMEM16A Ca cntr – calcium mobilization in TMEM16A/YFP HEK293 cells, confirmation, counter-screen for TMEM16A inhibitor project | shares compounds with ANO1 block | Fluo4 calcium mobilization | calcium response (% of ionomycin), % at 10 µM | actives 2% (n = 2,300);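 active = duplicate-averaged calcium signal over 20% of the ionomycin maximum, relative to buffer baseline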;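 note: each well's signal is peak minus trough fluorescence divided by its pre-addition baseline; 0% = buffer wells and 100% = ionomycin wells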
Parental YFP cnt – iodide YFP quench changes in parental YFP-HEK293, counter-screen for TMEM16A inhibitor project, cell-based | ionomycin | shares compounds with ANO1 block | 2,300 tested, under 10 active | YFP ratio F(max-min)/F0 at 10 µM;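 active = yellow fluorescent protein signal ratio exceeding the buffer control mean by over 5 SD of those controls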;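 note: ratio is mean of duplicate wells from kinetic YFP trace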
ClC-1 inh – ClC-1 chloride channel inhibition, selectivity assay for TMEM16A inhibitor project, cell-based, voltage-dependent ClC-1. shares compounds with ANO1 block. CHO ClC-1-YFP, iodide influx fluorescence quench; iodide control reads 0, buffer control 100. ratio percent, % at 10 µM. 2,300 tested, under 10 active;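 active = duplicate-mean ratio percent above the mean of iodide-only control wells, which defines zero, plus 5 of their SD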;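 note: higher percent means stronger block of ClC-1 iodide influx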
Active calls of the source: *. The list is not random: actives were taken first. Their share in the collection is about 2.5%.

Results for Cc1cc(C)c(S(=O)(=O)Nc2ccccc2-c2ccccc2)c(C)c1 ?
ANO1 activ: inactive; PKA-R1A act: 0; PKA-R2B act: 1; CHT block: inactive; CHT allo act: inactive; ANO1 block: 25*; TMEM16A reconf: inactive; TMEM16A Ca cntr: inactive; Parental YFP cnt: -1.3; ClC-1 inh: -4

How did COC(=O)c1c(NS(=O)(=O)c2ccc(C)cc2)sc2c1CCC(C)C2 (configuration not stated) do in these assays?
ANO1 activ: inactive; PKA-R1A act: 1; PKA-R2B act: 1; CHT block: inactive; CHT allo act: inactive; ANO1 block: 100*; TMEM16A reconf: 30%*; TMEM16A Ca cntr: inactive; Parental YFP cnt: -1.1; ClC-1 inh: -20

Results for CCC1=NN(C(=O)c2ccccc2O)C(O)(c2ccccc2)C1 (configuration not stated) ?
ANO1 activ: inactive; PKA-R1A act: -8; PKA-R2B act: -2; CHT block: inactive; CHT allo act: inactive; ANO1 block: 25*; TMEM16A reconf: inactive; TMEM16A Ca cntr: inactive; Parental YFP cnt: -0.91; ClC-1 inh: -10

Results for Oc1ccccc1Cc1c(O)ccc2ccccc12 ?
ANO1 activ: inactive; PKA-R1A act: -7; PKA-R2B act: -1; CHT block: inactive; CHT allo act: inactive; ANO1 block: 25*; TMEM16A reconf: 38%*; TMEM16A Ca cntr: inactive; Parental YFP cnt: -1.1; ClC-1 inh: -8

How did O=C(COc1ccccc1F)NCC(c1ccc(F)cc1)N1CCOCC1 (configuration not stated) do in these assays?
ANO1 activ: inactive; PKA-R1A act: -16; PKA-R2B act: -2

How did COc1cc2c(cc1NC(=O)c1cc(-c3ccncc3)nc3ccc(C)cc13)oc1ccccc12 do in these assays?
ANO1 activ: inactive; PKA-R1A act: 4; PKA-R2B act: -5; CHT block: inactive; CHT allo act: inactive; ANO1 block: 25*; TMEM16A reconf: inactive; TMEM16A Ca cntr: inactive; Parental YFP cnt: -1.2; ClC-1 inh: -6

What do the screens show for `CCCCNC(=O)c1ccc(N2CCOCC2)c(NS(=O)(=O)c2ccc(OC)cc2)c1`?
ANO1 activ: inactive; PKA-R1A act: -6; PKA-R2B act: 11; CHT block: inactive; CHT allo act: inactive; ANO1 block: inactive

What do the screens show for `COC(/C(=N/O)c1ccc(Cl)cc1)c1ccccc1` (configuration not stated)?
ANO1 activ: inactive; PKA-R1A act: -7; PKA-R2B act: -6; CHT block: inactive; CHT allo act: inactive; ANO1 block: 100*; TMEM16A reconf: 26%*; TMEM16A Ca cntr: inactive; Parental YFP cnt: -1.3; ClC-1 inh: -26
